Screening results deposited in PubChem BioAssay by National Center for Advancing Translational Sciences (NCATS).
Hits are enriched below; roughly 19% of the tested compounds scored in any of these assays.
Gal4-VP16 FLuc – VP16 counterscreen qHTS for inhibitors of ROR gamma transcriptional activity | Potency, µM (series often up to 53.6 µM), for the others: at the top dose activity, negative = inhibition, actives largely listed as inhibitors | Drosophila S2 Gal4-VP16 UAS-luciferase, luminescence, 20 h | hit rate 3.5% among 310,000;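 further: Gal4-VP16 expression switched on by copper sulfate through the metallothionein promoter; nearly all actives have a fitted effect of over 50% in size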
TDP1 block – qHTS Assay for Inhibitors of Tyrosyl-DNA Phosphodiesterase (TDP1); Tyrosyl-DNA phosphodiesterase 1 (Homo sapiens), Q9NUW8; recombinant TDP1, AlphaScreen DNA substrate cleavage; Potency, µM (titrated, usually from 130 µM), for the others: at the highest dose activity change, negative = inhibition, usual class: inhibitors; hit rate 0.28% among 350,000; AID 485290, 2010; further: nearly all actives have a fitted effect of over 40% in size
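AlphaScreen read-out: signal falls as enzyme removes the 3' tyrosine-FITC from a 5'-biotinylated DNA oligo (15 nM, 5 min, RT). Enzyme was E. coli-made recombinant Tdp1 at 1 nM, exposed to compound for 15 min beforehand; beads 10 ug/ml, 10 min.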
TDP1 cell noCPT – qHTS for Inhibitors of human tyrosyl-DNA phosphodiesterase 1 (TDP1): qHTS in cells in absence of CPT; hit rate 15% among 420,000; DT40 Tdp1-/- hTDP1 cells, no CPT, ATP luminescence, 48 h; Potency, µM (series often up to 46.2 µM), inactives show at the highest dose activity change, negative = growth inhibition, actives largely listed as inhibitors; AID 686978, 2013; further: nearly all actives have a fitted effect of over 55% in size
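Seeded 400 DT40-hTDP1 cells/well (vehicle DMSO, no 20 nM CPT); pinned compounds; ≥48 hr at 37 °C; CellTiter-Glo luminescence as viability measure.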
DT40 TDP1 CPT – qHTS for Inhibitors of human tyrosyl-DNA phosphodiesterase 1 (TDP1): qHTS in cells in presence of CPT; AID 686979, 2013; chicken DT40 Tdp1-/-;hTDP1 cells + 20 nM CPT, ATP luminescence, 48 h; hit rate 12% among 420,000; Potency, µM (titrated, usually from 46.2 µM), for inactives: at the top dose activity change, negative = growth inhibition, most hits filed as inhibitors; further: nearly all actives have a fitted effect of over 55% in size
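Chicken DT40 Tdp1-/- cells stably complemented with human TDP1 were seeded at 400 cells/well in medium containing 20 nM camptothecin, exposed to pin-transferred compounds, and grown at 37 °C for at least 48 hr. Viability was read as ATP luminescence.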
RORg inh – qHTS for inhibitors of ROR gamma transcriptional activity. Nuclear receptor ROR-gamma (Mus musculus), P51450. Drosophila S2 Gal4-RORgamma UAS-luciferase reporter, 20 h. Potency, µM (series often up to 53.6 µM), for the others: at the highest dose activity change, negative = inhibition, usual class: inhibitors. hit rate 5.4% among 310,000. AID 2551, 2010; further: nearly all actives have a fitted effect of over 60% in size
Target sequence (P51450 whole entry, looked up, the tested form may be a part): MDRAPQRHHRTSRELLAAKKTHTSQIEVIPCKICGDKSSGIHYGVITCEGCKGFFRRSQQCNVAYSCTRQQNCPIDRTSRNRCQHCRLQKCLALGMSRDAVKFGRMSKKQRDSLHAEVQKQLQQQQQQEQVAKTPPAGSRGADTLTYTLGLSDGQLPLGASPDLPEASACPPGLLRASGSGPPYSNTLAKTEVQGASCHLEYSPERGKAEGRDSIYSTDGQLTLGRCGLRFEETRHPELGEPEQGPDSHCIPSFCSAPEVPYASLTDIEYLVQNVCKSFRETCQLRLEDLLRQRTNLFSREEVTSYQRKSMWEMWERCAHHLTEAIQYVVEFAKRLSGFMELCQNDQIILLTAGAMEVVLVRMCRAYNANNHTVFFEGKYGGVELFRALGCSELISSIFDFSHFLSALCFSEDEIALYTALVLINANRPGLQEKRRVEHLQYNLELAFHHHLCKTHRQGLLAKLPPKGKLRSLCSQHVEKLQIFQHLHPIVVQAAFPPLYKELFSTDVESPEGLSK
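Read-out: Photinus luciferase luminescence; inhibitors lower reporter signal. Insect Schneider cells with Gal4-ROR gamma fusion under metallothionein promoter, UAS reporter; 700 uM final copper sulfate induction, 20 hr, ambient temperature.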
* marks the source's active call; other numbers are inactive results; [ ] = remark or other dose. The call rests on the fitted dose curve; in most records, active means well fitted curve in the direction sought with a large enough effect; inconclusive means small, poorly fitted or top-dose-only effect, or another doubt; inactive means no such curve, though single readings can be large; an effect the other way counts as inactive or inconclusive. On the % scale 0 is the no-effect control and ±100 the full control effect; potency means the concentration at half of the fitted maximal effect.

Results for CCC(=O)Nc1cccc(-c2cnc3ccccc3n2)c1 ?
Gal4-VP16 FLuc: inconclusive; TDP1 block: 4%; TDP1 cell noCPT: inconclusive; DT40 TDP1 CPT: inconclusive; RORg inh: 27%

Results for Cc1ccc(-n2ncc3c(Nc4ccc5c(c4)OCCO5)ncnc32)cc1C ?
TDP1 block: 8%; TDP1 cell noCPT: 18µM*; DT40 TDP1 CPT: 21µM*

Results for CCOc1ccccc1NC(=O)c1sc(-n2nc(C)c(CCC(C)C)c2C)nc1C ?
TDP1 block: -4%; TDP1 cell noCPT: -17%; DT40 TDP1 CPT: -12%

Results for O=C(Nc1nnc(S(=O)(=O)N2CCc3ccccc32)s1)c1ccccc1Cl ?
TDP1 block: 6%; TDP1 cell noCPT: inconclusive; DT40 TDP1 CPT: inconclusive

Results for Cc1ccc(S(=O)(=O)NCCc2csc(-c3cccc(F)c3)n2)cc1 ?
TDP1 block: 7%; TDP1 cell noCPT: 15µM*; DT40 TDP1 CPT: 21µM*

What do the screens show for `COc1ccc(-c2cc(=O)oc3cc(OCC(C)=O)ccc23)cc1`?
Gal4-VP16 FLuc: 2%; TDP1 block: 3%; TDP1 cell noCPT: -24%; DT40 TDP1 CPT: -24%; RORg inh: -7%

How did O=C1NCCCC1(c1ccccc1)c1ccccc1 do in these assays?
TDP1 cell noCPT: -17%; DT40 TDP1 CPT: -1%

How did O=C(CCNS(=O)(=O)c1ccc2c(c1)CCC(=O)N2)Nc1ccc2c(c1)OCCO2 do in these assays?
Gal4-VP16 FLuc: -1%; TDP1 block: 5%; TDP1 cell noCPT: -15%; DT40 TDP1 CPT: 13%; RORg inh: -1%

What do the screens show for `CSc1nc2sc3c(c2c(=O)[nH]1)CCCC3`?
Gal4-VP16 FLuc: 1%; TDP1 block: 0%; TDP1 cell noCPT: -13%; DT40 TDP1 CPT: 7%; RORg inh: 22%

What do the screens show for `CN(c1ccccc1)S(=O)(=O)c1cccc(NC(=O)CC(C)(C)C)c1`?
Gal4-VP16 FLuc: 4%; TDP1 block: 2%; TDP1 cell noCPT: 15µM*; DT40 TDP1 CPT: 16µM*; RORg inh: 22%

Results for O=c1c2cc(Br)ccc2[nH]c(=S)n1Cc1ccccc1 ?
Gal4-VP16 FLuc: 3.5µM*; TDP1 cell noCPT: inconclusive; DT40 TDP1 CPT: inconclusive; RORg inh: 2.5µM*

Results for Clc1ccc(C2=NNC(=NCc3ccccc3)SC2)cc1 ?
Gal4-VP16 FLuc: inconclusive; TDP1 block: -2%; TDP1 cell noCPT: inconclusive; DT40 TDP1 CPT: inconclusive; RORg inh: 5µM*

Results for COc1ccccc1OCCCCn1c(C2CC(=O)N(c3ccccc3Cl)C2)nc2ccccc21 (stereo not drawn) ?
TDP1 block: 8%; TDP1 cell noCPT: -26%; DT40 TDP1 CPT: inconclusive

Results for CCOc1ccccc1N1Cc2cc(C)c(C)cc2C1 ?
Gal4-VP16 FLuc: 17%; TDP1 block: 4%; TDP1 cell noCPT: inconclusive; DT40 TDP1 CPT: 26µM*; RORg inh: 25%

How did COc1cccc(-c2nnc(NC(=O)c3ccccc3Br)o2)c1 do in these assays?
Gal4-VP16 FLuc: 3.2µM*; TDP1 cell noCPT: inconclusive; DT40 TDP1 CPT: inconclusive; RORg inh: 5µM*

Results for COC(=O)C1(CC2CC(c3ccncc3)=NO2)CCN(C(=O)OC(C)(C)C)CC1 (stereo not drawn) ?
TDP1 block: 0%; TDP1 cell noCPT: 21µM*; DT40 TDP1 CPT: inconclusive

What do the screens show for `COc1ccc(OC)c(N2Cc3cc(C)c(C)cc3C2)c1`?
Gal4-VP16 FLuc: 2%; TDP1 block: 4%; TDP1 cell noCPT: 26µM*; DT40 TDP1 CPT: inconclusive; RORg inh: 2%
